# According to PubChem BioAssay AID1159580 (chemical genetic matrix, 2015):
# Values joined by “and” are separate entries in the source; they are usually repeats but may differ in a detail not shown here. Equal values may be shown once. In all, about 5,500 compounds went through this assay and about 2,000 (36%) were called active. About 18% were inconclusive and are not listed. Some of the results follow. Values without a mark were called inactive. Cut-off read from the data, not from the text of the source: active = normalized growth mostly below about 0.91 (no sharp cut-off); inconclusive = no clear call, values can overlap the other calls; inactive = mostly above about 0.92.
# Experiment: chemical genetic growth profiling, strain panel (AID 1159580);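 note: tested at 20 µM; growth read once vehicle control cultures reached saturation at 30 °C; 1 = growth at the plate median or of vehicle wells; lower values mean less growth of the strain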
# Settings: S. cerevisiae deletion strains, growth OD
compound,measurement,setting,value
COc1c2ccoc2c(OC)c2oc(=O)ccc12,normalized growth,"locus YAL013W, strain DEP1, stronger effect = lower value",0.978
same,normalized growth,"locus YAL021C, strain ccr4, stronger effect = lower value",0.94
same,normalized growth,"locus YAL026C, strain drs2, stronger effect = lower value",0.953
same,normalized growth,"locus YAL030W, strain snc1, stronger effect = lower value",0.978
same,normalized growth,"locus YBL061C, strain skt5, stronger effect = lower value",0.974
same,normalized growth,"locus YBR009C, strain hhf1, stronger effect = lower value",0.923
same,normalized growth,"locus YBR021W, strain FUR4, stronger effect = lower value",0.901
same,normalized growth,"locus YBR023C, strain chs3, stronger effect = lower value",0.888 (active)
same,normalized growth,"locus YBR171W, strain sec66, stronger effect = lower value",0.975
same,normalized growth,"locus YBR229C, strain ROT2, stronger effect = lower value",0.945
same,normalized growth,"locus YBR231C, strain swc5, stronger effect = lower value",0.966
same,normalized growth,"locus YBR279W, strain paf1, stronger effect = lower value",0.939
same,normalized growth,"locus YCL011C, strain gbp2, stronger effect = lower value",0.934
same,normalized growth,"locus YCL016C, strain dcc1, stronger effect = lower value",0.876 (active)
same,normalized growth,"locus YCL029C, strain bik1, stronger effect = lower value",0.965
same,normalized growth,"locus YCL061C, strain MRC1, stronger effect = lower value",0.944
same,normalized growth,"locus YCL069W, strain vba3, stronger effect = lower value",0.979
same,normalized growth,"locus YCR088W, strain abp1, stronger effect = lower value",0.997
same,normalized growth,"locus YDL005C, strain med2, stronger effect = lower value",0.989
same,normalized growth,"locus YDL035C, strain GPR1, stronger effect = lower value",0.929
same,normalized growth,"locus YDL040C, strain nat1, stronger effect = lower value",0.996
same,normalized growth,"locus YDL074C, strain BRE1, stronger effect = lower value",0.934
same,normalized growth,"locus YDL101C, strain DUN1, stronger effect = lower value",0.959
same,normalized growth,"locus YDL134C, strain PPH21, stronger effect = lower value",0.983
same,normalized growth,"locus YDL185W, strain tfp1, stronger effect = lower value",0.941
same,normalized growth,"locus YDL192W, strain arf1, stronger effect = lower value",0.911 (active)
same,normalized growth,"locus YDR001C, strain nth1, stronger effect = lower value",0.97
same,normalized growth,"locus YDR069C, strain doa4, stronger effect = lower value",0.982
same,normalized growth,"locus YDR101C, strain arx1, stronger effect = lower value",0.904 (active)
same,normalized growth,"locus YDR137W, strain rgp1, stronger effect = lower value",0.991
same,normalized growth,"locus YDR150W, strain NUM1, stronger effect = lower value",0.991
same,normalized growth,"locus YDR159W, strain sac3, stronger effect = lower value",1.02
same,normalized growth,"locus YDR162C, strain NBP2, stronger effect = lower value",0.884
same,normalized growth,"locus YDR195W, strain ref2",1.26 [resistant] (active)
same,normalized growth,"locus YDR297W, strain sur2, stronger effect = lower value",0.978
same,normalized growth,"locus YDR318W, strain mcm21, stronger effect = lower value",0.966
same,normalized growth,"locus YDR334W, strain swr1, stronger effect = lower value",0.938
same,normalized growth,"locus YDR335W, strain msn5, stronger effect = lower value",0.91 (active)
same,normalized growth,"locus YDR388W, stronger effect = lower value",0.966
same,normalized growth,"locus YDR392W, strain spt3, stronger effect = lower value",0.724 (active)
same,normalized growth,"locus YDR502C, strain sam2, stronger effect = lower value",0.97
same,normalized growth,"locus YEL003W, strain gim4, stronger effect = lower value",0.949
same,normalized growth,"locus YEL037C, strain rad23, stronger effect = lower value",0.976
same,normalized growth,"locus YEL061C, strain CIN8 (second series), stronger effect = lower value",0.972
same,normalized growth,"locus YEL061C, strain CIN8, stronger effect = lower value",0.977
same,normalized growth,"locus YER015W, strain faa2, stronger effect = lower value",0.912 (active)
same,normalized growth,"locus YER016W, strain bim1, stronger effect = lower value",0.99
same,normalized growth,"locus YER110C, stronger effect = lower value",0.96
same,normalized growth,"locus YER111C, strain swi4, stronger effect = lower value",0.987
same,normalized growth,"locus YER155C, strain BEM2 (second series), stronger effect = lower value",0.835 (active)
same,normalized growth,"locus YER155C, strain BEM2, stronger effect = lower value",1.01
same,normalized growth,"locus YER167W, strain BCK2, stronger effect = lower value",0.97
same,normalized growth,"locus YFR010W, strain ubp6, stronger effect = lower value",0.968
same,normalized growth,"locus YGL078C, strain dbp3, stronger effect = lower value",0.987
same,normalized growth,"locus YGL086W, strain mad1, stronger effect = lower value",0.969
same,normalized growth,"locus YGL167C, strain pmr1, stronger effect = lower value",0.964
same,normalized growth,"locus YGL173C, strain kem1, stronger effect = lower value",0.979
same,normalized growth,"locus YGL227W, strain vid30, stronger effect = lower value",0.997
same,normalized growth,"locus YGL240W, strain doc1, stronger effect = lower value",0.969
same,normalized growth,"locus YGL248W, strain PDE1, stronger effect = lower value",0.96
same,normalized growth,"locus YGL253W, strain hxk2, stronger effect = lower value",0.959
same,normalized growth,"locus YGR078C, strain PAC10, stronger effect = lower value",0.962
same,normalized growth,"locus YGR135W, strain pre9, stronger effect = lower value",0.999
same,normalized growth,"locus YGR252W, strain gcn5, stronger effect = lower value",0.91
same,normalized growth,"locus YHR013C, strain ard1, stronger effect = lower value",0.912
same,normalized growth,"locus YHR027C, strain rpn1, stronger effect = lower value",0.959
same,normalized growth,"locus YHR030C, strain SLT2, stronger effect = lower value",0.99 and 0.993
same,normalized growth,"locus YHR079C, strain IRE1 (second series), stronger effect = lower value",0.983
same,normalized growth,"locus YHR079C, strain IRE1, stronger effect = lower value",0.989
same,normalized growth,"locus YHR094C, strain hxt1, stronger effect = lower value",0.98
same,normalized growth,"locus YHR129C, strain ARP1, stronger effect = lower value",0.981
same,normalized growth,"locus YHR142W, strain chs7, stronger effect = lower value",0.882
same,normalized growth,"locus YHR200W, strain rpn10, stronger effect = lower value",0.936
same,normalized growth,"locus YIL066C, strain RNR3, stronger effect = lower value",0.946
same,normalized growth,"locus YIL073C, strain SPO22, stronger effect = lower value",0.954
same,normalized growth,"locus YIL125W, strain kgd1, stronger effect = lower value",0.984
same,normalized growth,"locus YIR030C, strain dcg1, stronger effect = lower value",0.979
same,normalized growth,"locus YJL092W, strain hpr5, stronger effect = lower value",0.964
same,normalized growth,"locus YJL095W, strain BCK1 (second series), stronger effect = lower value",0.969
same,normalized growth,"locus YJL095W, strain BCK1, stronger effect = lower value",0.913 and 0.989
same,normalized growth,"locus YJL115W, strain asf1, stronger effect = lower value",0.959
same,normalized growth,"locus YJL129C, strain trk1, stronger effect = lower value",1.02
same,normalized growth,"locus YJL134W, strain LCB3, stronger effect = lower value",0.983
same,normalized growth,"locus YJL154C, strain vps35, stronger effect = lower value",0.983
same,normalized growth,"locus YJL164C, strain tpk1, stronger effect = lower value",0.912 (active)
same,normalized growth,"locus YJL166W, strain qcr8, stronger effect = lower value",0.96
same,normalized growth,"locus YJL168C, strain set2, stronger effect = lower value",0.989
same,normalized growth,"locus YJL187C, strain SWE1 (second series), stronger effect = lower value",0.959
same,normalized growth,"locus YJL187C, strain SWE1, stronger effect = lower value",0.951
same,normalized growth,"locus YJR066W, strain TOR1, stronger effect = lower value",0.939
same,normalized growth,"locus YJR075W, strain HOC1, stronger effect = lower value",0.964
same,normalized growth,"locus YKL009W, strain mrt4, stronger effect = lower value",0.956
same,normalized growth,"locus YKL068W, stronger effect = lower value",0.996
same,normalized growth,"locus YKL085W, strain MDH1 (second series), stronger effect = lower value",0.987
same,normalized growth,"locus YKL085W, strain MDH1, stronger effect = lower value",0.987
same,normalized growth,"locus YKL160W, strain elf1, stronger effect = lower value",0.933
same,normalized growth,"locus YKL190W, strain CNB1, stronger effect = lower value",0.985
same,normalized growth,"locus YKR001C, strain vps1, stronger effect = lower value",0.905
same,normalized growth,"locus YKR026C, strain gcn3, stronger effect = lower value",0.99
same,normalized growth,"locus YKR091W, strain srl3, stronger effect = lower value",0.991
same,normalized growth,"locus YLL001W, strain dnm1, stronger effect = lower value",0.909
same,normalized growth,"locus YLL026W, stronger effect = lower value",0.979
same,normalized growth,"locus YLL041C, strain sdh2, stronger effect = lower value",0.981
same,normalized growth,"locus YLR027C, strain aat2, stronger effect = lower value",0.975
same,normalized growth,"locus YLR039C, strain RIC1, stronger effect = lower value",0.964
same,normalized growth,"locus YLR058C, strain SHM2, stronger effect = lower value",0.959
same,normalized growth,"locus YLR102C, strain apc9, stronger effect = lower value",0.979
same,normalized growth,"locus YLR113W, strain HOG1, stronger effect = lower value",1.05
same,normalized growth,"locus YLR221C, strain rsa3, stronger effect = lower value",0.983
same,normalized growth,"locus YLR258W, strain gsy2, stronger effect = lower value",0.907 (active)
same,normalized growth,"locus YLR262C, strain YPT6 (second series), stronger effect = lower value",0.969
same,normalized growth,"locus YLR262C, strain YPT6, stronger effect = lower value",1.05
same,normalized growth,"locus YLR268W, strain sec22, stronger effect = lower value",0.921
same,normalized growth,"locus YLR320W, strain mms22, stronger effect = lower value",0.945
same,normalized growth,"locus YLR330W, strain CHS5, stronger effect = lower value",0.963
same,normalized growth,"locus YLR342W, strain FKS1, stronger effect = lower value",0.99
same,normalized growth,"locus YLR357W, strain rsc2, stronger effect = lower value",1.06
same,normalized growth,"locus YLR370C, strain arc18, stronger effect = lower value",0.988
same,normalized growth,"locus YLR371W, strain rom2, stronger effect = lower value",0.84 (active)
same,normalized growth,"locus YLR384C, strain iki3, stronger effect = lower value",0.991
same,normalized growth,"locus YLR418C, strain cdc73, stronger effect = lower value",0.932
same,normalized growth,"locus YML016C, strain PPZ1, stronger effect = lower value",0.948
same,normalized growth,"locus YML032C, strain rad52, stronger effect = lower value",0.951
same,normalized growth,"locus YML120C, strain ndi1, stronger effect = lower value",0.901 (active)
same,normalized growth,"locus YML124C, strain tub3, stronger effect = lower value",0.974
same,normalized growth,"locus YMR058W, strain fet3, stronger effect = lower value",0.921
same,normalized growth,"locus YMR078C, strain ctf18, stronger effect = lower value",0.969
same,normalized growth,"locus YMR125W, strain sto1, stronger effect = lower value",0.994
same,normalized growth,"locus YMR129W, stronger effect = lower value",0.986
same,normalized growth,"locus YMR205C, strain PFK2, stronger effect = lower value",0.913
same,normalized growth,"locus YMR223W, strain ubp8, stronger effect = lower value",0.974
same,normalized growth,"locus YMR231W, strain pep5, stronger effect = lower value",0.991
same,normalized growth,"locus YMR263W, strain SAP30, stronger effect = lower value",0.973
same,normalized growth,"locus YMR307W, strain GAS1, stronger effect = lower value",0.956
same,normalized growth,"locus YNL067W, strain RPL9B, stronger effect = lower value",0.999
same,normalized growth,"locus YNL071W, strain lat1, stronger effect = lower value",0.915 (active)
same,normalized growth,"locus YNL128W, strain TEP1, stronger effect = lower value",0.932
same,normalized growth,"locus YNL153C, strain GIM3, stronger effect = lower value",0.947
same,normalized growth,"locus YNL183C, strain NPR1, stronger effect = lower value",0.939
same,normalized growth,"locus YNL209W, strain ssb2, stronger effect = lower value",0.958
same,normalized growth,"locus YNL233W, strain BNI4, stronger effect = lower value",0.946
same,normalized growth,"locus YNL248C, strain rpa49, stronger effect = lower value",0.849 (active)
same,normalized growth,"locus YNL250W, strain rad50, stronger effect = lower value",0.988
same,normalized growth,"locus YNL271C, strain bni1, stronger effect = lower value",0.983
same,normalized growth,"locus YNL298W, strain CLA4, stronger effect = lower value",0.929
same,normalized growth,"locus YNL307C, strain MCK1, stronger effect = lower value",0.949
same,normalized growth,"locus YNL322C, strain KRE1 (second series), stronger effect = lower value",0.986
same,normalized growth,"locus YNR049C, strain mso1, stronger effect = lower value",0.993
same,normalized growth,"locus YNR052C, strain pop2, stronger effect = lower value",1
same,normalized growth,"locus YOL006C, strain TOP1, stronger effect = lower value",0.691
same,normalized growth,"locus YOL012C, strain htz1",0.85
same,normalized growth,"locus YOL147C, strain pex11, stronger effect = lower value",0.984
same,normalized growth,"locus YOR001W, strain rrp6, stronger effect = lower value",0.978
same,normalized growth,"locus YOR061W, strain CKA2, stronger effect = lower value",0.931
same,normalized growth,"locus YOR069W, strain VPS5, stronger effect = lower value",0.994
same,normalized growth,"locus YOR070C, strain gyp1, stronger effect = lower value",0.951
same,normalized growth,"locus YOR080W, strain dia2, stronger effect = lower value",0.992
same,normalized growth,"locus YOR083W, strain WHI5, stronger effect = lower value",0.943
same,normalized growth,"locus YOR106W, strain vam3, stronger effect = lower value",0.875
same,normalized growth,"locus YOR136W, strain idh2, stronger effect = lower value",0.959
same,normalized growth,"locus YOR144C, strain elg1, stronger effect = lower value",0.969
same,normalized growth,"locus YOR184W, strain ser1, stronger effect = lower value",0.871 (active)
same,normalized growth,"locus YOR231W, strain MKK1, stronger effect = lower value",0.962
same,normalized growth,"locus YOR265W, strain rbl2, stronger effect = lower value",0.979
same,normalized growth,"locus YOR270C, strain vph1, stronger effect = lower value",0.815
same,normalized growth,"locus YOR290C, strain snf2, stronger effect = lower value",0.876
same,normalized growth,"locus YOR316C, strain cot1, stronger effect = lower value",0.948
same,normalized growth,"locus YPL051W, strain arl3, stronger effect = lower value",0.928
same,normalized growth,"locus YPL055C, strain LGE1, stronger effect = lower value",0.868
same,normalized growth,"locus YPL078C, strain atp4, stronger effect = lower value",0.882 (active)
same,normalized growth,"locus YPL106C, strain sse1, stronger effect = lower value",0.832 (active)
same,normalized growth,"locus YPL240C, strain hsp82, stronger effect = lower value",0.939
same,normalized growth,"locus YPL241C, strain CIN2, stronger effect = lower value",0.993
same,normalized growth,"locus YPL256C, strain CLN2, stronger effect = lower value",1.08
same,normalized growth,"locus YPR119W, strain clb2, stronger effect = lower value",0.997
same,normalized growth,"locus YPR141C, strain kar3, stronger effect = lower value",0.98
same,normalized growth,"locus YPR163C, strain tif3, stronger effect = lower value",0.948
same,normalized growth,"locus YPR167C, strain met16, stronger effect = lower value",0.983
same,normalized growth,"strain wtn01, stronger effect = lower value",0.91
